Experimental data taken from the supplement of paper PMC11732987, “Enantioselective OTUD7B fragment discovery through chemoproteomics screening and high-throughput optimisation” (Communications Chemistry, 2025).
A number with no mark means an inactive call.

Columns and labels:
Assay in all cases: log2 ratio of Biotin-Ahx-Ub-VS probe labelling (fragment/DMSO); higher = less target engagement (more negative = stronger competition), active = hit call of the paper (q ≤ 0.05, log2 ratio ≤ -1)
Conditions in all cases: compound concentration: 200 uM; treatment time: 3 h
USP19 = target: T1, USP19 (UniProt O94966)
T1 sequence (whole entry): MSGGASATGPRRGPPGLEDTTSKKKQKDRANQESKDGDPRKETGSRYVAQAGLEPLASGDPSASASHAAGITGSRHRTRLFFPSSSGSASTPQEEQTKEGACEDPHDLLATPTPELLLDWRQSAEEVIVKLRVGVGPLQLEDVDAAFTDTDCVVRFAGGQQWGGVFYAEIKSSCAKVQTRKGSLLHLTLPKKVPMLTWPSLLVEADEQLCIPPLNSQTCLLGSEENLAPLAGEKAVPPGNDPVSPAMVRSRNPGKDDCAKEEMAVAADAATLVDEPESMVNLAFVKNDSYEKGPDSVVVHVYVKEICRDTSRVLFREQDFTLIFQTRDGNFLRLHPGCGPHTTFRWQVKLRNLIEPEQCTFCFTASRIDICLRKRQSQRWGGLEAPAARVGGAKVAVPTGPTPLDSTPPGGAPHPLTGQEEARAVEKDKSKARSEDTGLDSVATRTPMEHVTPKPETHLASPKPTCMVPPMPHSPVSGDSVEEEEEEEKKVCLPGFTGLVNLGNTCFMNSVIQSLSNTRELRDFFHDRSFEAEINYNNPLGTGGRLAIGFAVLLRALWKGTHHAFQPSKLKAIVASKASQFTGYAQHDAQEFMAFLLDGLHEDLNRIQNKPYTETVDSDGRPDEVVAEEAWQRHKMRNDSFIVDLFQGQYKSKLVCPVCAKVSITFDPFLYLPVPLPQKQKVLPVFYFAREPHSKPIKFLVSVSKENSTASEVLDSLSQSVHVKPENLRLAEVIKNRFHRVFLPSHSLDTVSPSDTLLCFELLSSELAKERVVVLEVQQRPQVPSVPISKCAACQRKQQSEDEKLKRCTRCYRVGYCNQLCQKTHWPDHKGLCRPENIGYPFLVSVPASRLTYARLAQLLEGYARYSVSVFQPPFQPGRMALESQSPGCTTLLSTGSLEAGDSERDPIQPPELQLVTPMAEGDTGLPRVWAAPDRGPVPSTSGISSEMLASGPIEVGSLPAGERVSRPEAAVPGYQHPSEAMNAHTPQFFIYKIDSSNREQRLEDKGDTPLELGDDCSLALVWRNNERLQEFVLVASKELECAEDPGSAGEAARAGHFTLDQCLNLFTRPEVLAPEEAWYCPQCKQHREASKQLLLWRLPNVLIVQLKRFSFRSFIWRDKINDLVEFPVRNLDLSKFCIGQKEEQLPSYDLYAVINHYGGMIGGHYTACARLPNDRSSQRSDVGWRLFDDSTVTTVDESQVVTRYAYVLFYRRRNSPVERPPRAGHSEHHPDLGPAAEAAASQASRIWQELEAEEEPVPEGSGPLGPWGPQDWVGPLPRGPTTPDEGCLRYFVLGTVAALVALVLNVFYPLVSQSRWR
Outline: (§1)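 HEK293T lysate (495 µg per sample, in Tris/CHAPS/IGEPAL buffer with protease inhibitors) was exposed in triplicate for 3 h to fragment at 200 µM or to vehicle, then to Biotin-Ahx-Ub-VS at 0.5 µM final for 1 h. Labelled DUBs were enriched on NeutrAvidin, digested with LysC and trypsin, and analysed by diaPASEF LC-MS/MS. Spectronaut label-free quantities were normalised to the global median, and values are average log2 ratios of fragment over vehicle from an unpaired t-test. Only proteins with ≥2 unique peptides were used.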

USP22 = target: T2, USP22 (UniProt Q9UPT9)
T2 sequence (whole entry): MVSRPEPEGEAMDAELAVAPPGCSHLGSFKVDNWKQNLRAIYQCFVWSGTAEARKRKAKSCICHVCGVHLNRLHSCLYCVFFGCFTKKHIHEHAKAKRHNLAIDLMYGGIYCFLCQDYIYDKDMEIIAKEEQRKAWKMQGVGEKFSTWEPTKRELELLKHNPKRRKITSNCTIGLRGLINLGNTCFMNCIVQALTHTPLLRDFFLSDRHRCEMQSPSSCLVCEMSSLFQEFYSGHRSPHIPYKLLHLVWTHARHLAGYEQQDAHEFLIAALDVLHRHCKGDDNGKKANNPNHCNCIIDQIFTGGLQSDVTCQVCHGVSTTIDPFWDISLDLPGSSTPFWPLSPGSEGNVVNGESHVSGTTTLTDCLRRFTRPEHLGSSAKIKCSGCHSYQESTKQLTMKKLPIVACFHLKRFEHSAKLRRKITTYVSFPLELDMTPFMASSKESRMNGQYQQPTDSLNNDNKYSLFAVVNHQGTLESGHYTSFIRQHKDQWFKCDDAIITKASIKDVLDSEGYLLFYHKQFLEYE
Outline: as §1

USP24 = USP24 (UniProt Q9UPU5)
Sequence of USP24 (Q9UPU5 whole entry): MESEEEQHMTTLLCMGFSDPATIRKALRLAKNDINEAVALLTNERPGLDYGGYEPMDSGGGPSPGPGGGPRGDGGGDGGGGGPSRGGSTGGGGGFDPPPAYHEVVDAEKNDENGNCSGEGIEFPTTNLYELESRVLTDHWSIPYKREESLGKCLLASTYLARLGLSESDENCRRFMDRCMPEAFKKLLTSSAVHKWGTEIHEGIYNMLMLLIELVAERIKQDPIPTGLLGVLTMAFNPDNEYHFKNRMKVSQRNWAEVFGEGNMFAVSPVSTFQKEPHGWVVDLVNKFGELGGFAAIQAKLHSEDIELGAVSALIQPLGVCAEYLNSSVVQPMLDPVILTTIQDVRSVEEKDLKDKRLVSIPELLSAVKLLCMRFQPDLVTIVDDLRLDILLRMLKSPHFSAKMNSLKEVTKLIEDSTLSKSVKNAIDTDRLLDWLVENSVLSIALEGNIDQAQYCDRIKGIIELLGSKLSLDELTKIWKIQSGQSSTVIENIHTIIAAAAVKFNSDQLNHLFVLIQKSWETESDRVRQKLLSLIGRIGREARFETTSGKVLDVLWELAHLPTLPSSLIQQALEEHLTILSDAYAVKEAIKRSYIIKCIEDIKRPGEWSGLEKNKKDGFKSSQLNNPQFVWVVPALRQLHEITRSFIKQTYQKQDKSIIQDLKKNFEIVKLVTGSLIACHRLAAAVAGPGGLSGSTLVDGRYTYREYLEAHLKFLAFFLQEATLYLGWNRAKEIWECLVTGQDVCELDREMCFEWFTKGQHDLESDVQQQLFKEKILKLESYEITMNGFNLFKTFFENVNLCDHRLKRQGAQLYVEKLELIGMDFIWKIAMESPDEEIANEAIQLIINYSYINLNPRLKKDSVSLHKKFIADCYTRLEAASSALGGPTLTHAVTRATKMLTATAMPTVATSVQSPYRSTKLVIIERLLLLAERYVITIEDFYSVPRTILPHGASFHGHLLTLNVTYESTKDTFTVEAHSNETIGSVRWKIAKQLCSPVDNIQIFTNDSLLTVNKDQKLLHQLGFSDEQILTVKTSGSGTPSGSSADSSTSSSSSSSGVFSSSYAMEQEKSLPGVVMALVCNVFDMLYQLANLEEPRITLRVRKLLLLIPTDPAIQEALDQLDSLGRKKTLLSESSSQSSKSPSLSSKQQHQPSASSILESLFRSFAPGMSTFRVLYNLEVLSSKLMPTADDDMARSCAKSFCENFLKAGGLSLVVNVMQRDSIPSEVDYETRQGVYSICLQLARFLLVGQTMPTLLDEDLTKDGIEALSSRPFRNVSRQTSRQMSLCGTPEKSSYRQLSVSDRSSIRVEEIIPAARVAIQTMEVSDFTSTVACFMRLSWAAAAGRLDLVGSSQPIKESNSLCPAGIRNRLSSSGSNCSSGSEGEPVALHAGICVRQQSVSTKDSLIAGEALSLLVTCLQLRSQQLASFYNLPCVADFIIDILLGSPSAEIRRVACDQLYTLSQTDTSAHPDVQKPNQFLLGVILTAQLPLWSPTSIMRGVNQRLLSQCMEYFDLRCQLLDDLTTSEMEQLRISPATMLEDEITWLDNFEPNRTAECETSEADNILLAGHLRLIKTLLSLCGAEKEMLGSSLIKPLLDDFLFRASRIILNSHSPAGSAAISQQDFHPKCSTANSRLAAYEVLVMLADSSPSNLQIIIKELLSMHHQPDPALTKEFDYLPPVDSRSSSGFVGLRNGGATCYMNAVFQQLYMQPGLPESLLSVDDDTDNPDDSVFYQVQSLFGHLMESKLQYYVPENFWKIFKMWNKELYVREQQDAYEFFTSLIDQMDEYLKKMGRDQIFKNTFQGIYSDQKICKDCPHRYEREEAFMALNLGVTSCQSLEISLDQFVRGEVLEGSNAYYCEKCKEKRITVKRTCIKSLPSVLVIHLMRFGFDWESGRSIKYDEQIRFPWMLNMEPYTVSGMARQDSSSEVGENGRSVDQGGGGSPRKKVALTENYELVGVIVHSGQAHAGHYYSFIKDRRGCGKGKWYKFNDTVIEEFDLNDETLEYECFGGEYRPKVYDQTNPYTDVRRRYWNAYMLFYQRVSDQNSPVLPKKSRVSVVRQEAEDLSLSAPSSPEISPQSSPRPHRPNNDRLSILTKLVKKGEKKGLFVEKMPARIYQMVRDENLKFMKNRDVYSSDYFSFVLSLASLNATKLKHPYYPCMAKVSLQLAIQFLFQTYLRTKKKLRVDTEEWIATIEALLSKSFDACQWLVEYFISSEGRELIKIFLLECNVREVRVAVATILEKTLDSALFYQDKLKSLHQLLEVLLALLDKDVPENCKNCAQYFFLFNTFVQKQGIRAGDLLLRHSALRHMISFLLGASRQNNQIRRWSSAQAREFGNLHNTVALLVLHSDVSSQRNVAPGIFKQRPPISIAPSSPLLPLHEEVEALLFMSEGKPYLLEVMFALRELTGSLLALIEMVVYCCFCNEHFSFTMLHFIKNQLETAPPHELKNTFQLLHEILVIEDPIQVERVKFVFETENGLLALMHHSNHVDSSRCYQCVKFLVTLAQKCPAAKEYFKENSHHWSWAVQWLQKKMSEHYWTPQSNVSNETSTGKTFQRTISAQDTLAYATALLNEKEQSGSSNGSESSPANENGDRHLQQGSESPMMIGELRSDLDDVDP
Outline: as §1

USP25 = target: T3, USP25 (UniProt Q9UHP3)
T3 sequence (whole entry): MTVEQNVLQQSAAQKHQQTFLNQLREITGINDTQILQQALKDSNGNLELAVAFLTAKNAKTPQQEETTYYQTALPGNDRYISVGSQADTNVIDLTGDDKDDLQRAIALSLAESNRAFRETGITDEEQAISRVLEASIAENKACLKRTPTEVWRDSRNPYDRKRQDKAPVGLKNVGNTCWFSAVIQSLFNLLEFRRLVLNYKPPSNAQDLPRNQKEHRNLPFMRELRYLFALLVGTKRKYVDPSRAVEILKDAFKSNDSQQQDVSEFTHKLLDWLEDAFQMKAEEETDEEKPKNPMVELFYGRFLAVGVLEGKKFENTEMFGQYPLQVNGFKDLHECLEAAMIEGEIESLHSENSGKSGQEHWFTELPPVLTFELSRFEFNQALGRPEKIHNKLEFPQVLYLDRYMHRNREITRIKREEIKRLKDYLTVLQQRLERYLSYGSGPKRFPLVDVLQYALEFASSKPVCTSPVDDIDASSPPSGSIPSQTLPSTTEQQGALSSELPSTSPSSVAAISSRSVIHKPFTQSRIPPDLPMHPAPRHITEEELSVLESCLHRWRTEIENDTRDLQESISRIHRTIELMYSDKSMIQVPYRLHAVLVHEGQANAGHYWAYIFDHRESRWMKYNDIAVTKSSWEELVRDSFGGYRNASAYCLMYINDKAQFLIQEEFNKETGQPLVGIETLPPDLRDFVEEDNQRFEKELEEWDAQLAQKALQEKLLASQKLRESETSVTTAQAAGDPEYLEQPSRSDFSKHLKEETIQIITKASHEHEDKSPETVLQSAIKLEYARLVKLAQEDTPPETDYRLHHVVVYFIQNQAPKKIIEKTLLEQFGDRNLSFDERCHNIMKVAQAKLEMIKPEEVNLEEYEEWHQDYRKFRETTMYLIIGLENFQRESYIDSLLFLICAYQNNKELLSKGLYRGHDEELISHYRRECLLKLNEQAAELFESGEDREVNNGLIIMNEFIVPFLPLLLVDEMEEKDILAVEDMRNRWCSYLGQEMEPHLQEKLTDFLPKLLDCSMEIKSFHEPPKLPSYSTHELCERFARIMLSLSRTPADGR
Outline: as §1

USP28 = target: T4, USP28 (UniProt Q96RU2)
T4 sequence (whole entry): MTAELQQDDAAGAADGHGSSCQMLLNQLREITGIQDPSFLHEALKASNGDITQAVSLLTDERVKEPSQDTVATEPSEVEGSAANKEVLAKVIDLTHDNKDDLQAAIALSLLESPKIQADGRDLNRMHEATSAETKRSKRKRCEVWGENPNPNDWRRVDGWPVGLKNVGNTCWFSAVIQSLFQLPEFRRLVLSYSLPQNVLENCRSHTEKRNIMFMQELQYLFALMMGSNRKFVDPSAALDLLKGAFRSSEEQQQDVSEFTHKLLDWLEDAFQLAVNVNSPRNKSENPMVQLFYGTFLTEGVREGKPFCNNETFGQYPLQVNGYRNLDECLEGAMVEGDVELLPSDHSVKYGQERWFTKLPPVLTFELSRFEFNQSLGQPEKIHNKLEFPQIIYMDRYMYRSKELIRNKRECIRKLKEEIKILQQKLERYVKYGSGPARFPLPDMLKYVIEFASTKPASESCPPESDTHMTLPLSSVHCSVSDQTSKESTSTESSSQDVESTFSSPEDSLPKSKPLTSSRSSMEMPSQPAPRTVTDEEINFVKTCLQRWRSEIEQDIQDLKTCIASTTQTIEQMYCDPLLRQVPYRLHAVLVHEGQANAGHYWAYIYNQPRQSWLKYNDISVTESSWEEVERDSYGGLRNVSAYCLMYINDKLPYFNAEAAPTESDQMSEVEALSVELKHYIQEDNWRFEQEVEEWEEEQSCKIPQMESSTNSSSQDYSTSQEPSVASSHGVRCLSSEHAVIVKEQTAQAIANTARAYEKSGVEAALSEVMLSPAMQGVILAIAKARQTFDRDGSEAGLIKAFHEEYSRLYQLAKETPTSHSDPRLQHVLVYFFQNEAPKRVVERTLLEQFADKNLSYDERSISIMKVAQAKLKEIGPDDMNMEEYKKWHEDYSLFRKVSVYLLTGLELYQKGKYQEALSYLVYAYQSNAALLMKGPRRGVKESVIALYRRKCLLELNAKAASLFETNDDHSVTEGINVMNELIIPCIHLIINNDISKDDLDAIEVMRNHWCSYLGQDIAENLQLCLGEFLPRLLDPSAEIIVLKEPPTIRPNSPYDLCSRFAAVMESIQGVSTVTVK
Outline: as §1

O=C(CCl)N1CCN(c2nc3ccccc3o2)CC1
log2 ratio of Biotin-Ahx-Ub-VS probe labelling (USP19): -0.702 | log2 ratio of Biotin-Ahx-Ub-VS probe labelling (USP22): 0.146 | log2 ratio of Biotin-Ahx-Ub-VS probe labelling (USP24): -1.3 (active) | log2 ratio of Biotin-Ahx-Ub-VS probe labelling (USP25): -0.53 | log2 ratio of Biotin-Ahx-Ub-VS probe labelling (USP28): -0.6
